The results in this text go back to article PMC6792352, “Limited Chemical Structural Diversity Found to Modulate Thyroid Hormone Receptor in the Tox21 Chemical Library” (Environmental Health Perspectives, 2019).

Structures can show the parent of a compound that is named as a salt. Bounds are passed on as bounds.

In this test the test system is thyroid hormone receptor (endogenous TRα and TRβ). Details: species or system GH3-TRE-Luc (rat pituitary); GH3-TRE-Luc luciferase reporter, antagonist mode against 1 nM T3, loss of signal, qHTS. The conditions noted are these: read-out: Average AC50 (uM) GH3-TRE-Antag, antagonist mode, 1 nM T3, no GH3 cytotoxicity hit.
What is called AC50 is the concentration giving half of the maximal activity seen. On to `Nc1nc(N)c2nc(CNc3ccc(C(=O)N[C@@H](CCC(=O)O)C(=O)O)cc3)cnc2n1` [4-Aminofolic acid], for which the AC50 came out at 25.2 µM. In the case of `CC[C@H](NC(=O)c1cc(F)ccc1NS(=O)(=O)c1cccc2cccnc12)c1ccccc1` [AVE3295], the AC50 is 56.9 µM. Take `CN(C)CCN1C(=O)c2ccccc2N(C)c2ccccc21` [Dibenzepin hydrochloride]: the AC50 was determined as 36.6 µM. Take `CNCc1ccc(NC(=O)c2c[nH]c3c2C(=O)CCC3)cc1` [CP-409092]: the AC50 came out at 84.3 µM.

On to `CC(=O)Oc1ccc(C2(c3ccc(OC(C)=O)cc3)Oc3ccccc3NC2=O)cc1` [Bisoxatin acetate], for which the half-maximal activity concentration (AC50) turned out to be 3.76 µM. To `O=C(c1ccc(O)cc1)c1ccc(Cl)cc1` [4-Hydroxy-4'-chlorobenzophenone] belongs 86.9 µM; to `CC1CC(OC(=O)C(O)c2ccccc2)CC(C)(C)C1` (stereo not shown) [Cyclandelate], 44.8 µM; to `CCN(CC)CCOCCOC(=O)C1(c2ccccc2)CCCC1` [Carbetapentane], 11 µM. Consider `CCCCOC(=O)c1ccc(O)cc1` [Butylparaben], for which the AC50 was above 50 µM. As for `CCCCC(CC)C(=O)OCCOCCOCCOCCOC(=O)C(CC)CCCC` (stereo not shown) [Tetraethylene glycol di(2-ethylhexanoate)], the AC50 amounted to 82.3 µM. With `Nc1c2ccccc2nc2ccccc12` [9-Aminoacridine, monohydrochloride, monohydrate] the figure was 3.62 µM; with `C=C(C)C(=O)Nc1ccc(Cl)c(Cl)c1` [Chloranocryl], 55.5 µM; with `CO[C@H]1O[C@@H]2O[C@@]3(C)CC[C@H]4[C@H](C)CC[C@@H]([C@H]1C)[C@@]24OO3` [Artemether], above 50 µM. To `CCN(CC)C(=O)C(C)Oc1cccc2ccccc12` (stereo not shown) [Napropamide] belongs 74.1 µM; to `O=C1CCN(c2ccccc2)N1` [3-Pyrazolidinone,1-phenyl-], above 90 µM. To `CNc1cc(OC)c(C(=O)N[C@@H]2CCN(Cc3ccccc3)[C@@H]2C)cc1Cl` (racemic) [Nemonapride] belongs 36.4 µM.

In the case of `C[C@]12CC[C@H](O)CC1=CC[C@@H]1[C@@H]2CC[C@]2(C)C(=O)CC[C@@H]12` [Dehydroepiandrosterone], the AC50 is above 50 µM. In the case of `CS(=O)(=O)Nc1ccc([N+](=O)[O-])cc1Oc1ccccc1` [Nimesulide], the AC50 was above 20 µM. To `O=C(OCc1ccccc1)c1ccc(O)cc1` [Benzylparaben] belongs above 50 µM; to `CC(C(=O)O)c1ccc(N2Cc3ccccc3C2=O)cc1` (stereo not shown) [Indoprofen], 7.85 µM.

With `Nc1ccc(Br)cc1` [4-Bromoaniline], the concentration at half-maximal activity (AC50) turned out to be 47.9 µM. On to `CC(C)(C)C(O)C(Oc1ccc(Cl)cc1)n1cncn1` (stereo not shown) [Triadimenol], for which the AC50 was above 90 µM. As to `CCC(Cc1c(I)cc(I)c(N)c1I)C(=O)O` (stereo not shown) [Iopanoic acid], the half-maximal activity concentration (AC50) was above 20 µM. With `Cc1ccccc1C(=O)Nc1cccc(OC(C)C)c1` [Mepronil] the figure was 48.2 µM; with `CN1C(=O)[C@@H](NC(=O)c2cc3ccccc3[nH]2)N=C(c2ccccc2)c2ccccc21` [Devazepide], 6.13 µM; with `Clc1ccc(CCC(Cn2ccnc2)Sc2c(Cl)cccc2Cl)cc1` (stereo not shown) [Butoconazole nitrate], 17.9 µM. To `CCCCCCCCCC=CCC1CC(=O)OC1=O` (stereo not shown) [(2-Dodecenyl)succinic anhydride] belongs 74.5 µM. In the case of `c1ccc(-c2cccc(-c3ccccc3)c2)cc1` [1,1':3',1''-Terphenyl], the AC50 was found to be 50.3 µM. To `Oc1ccc2ccc3cccc4ccc1c2c34` [1-Hydroxypyrene] belongs 55.7 µM; to `CCC(=O)NCC[C@@H]1CCc2ccc3c(c21)CCO3` [Ramelteon], 39.2 µM. As for `CCCCC[Si](OCC)(OCC)OCC` [Triethoxypentylsilane], the AC50 worked out at 45.9 µM. Take `Brc1cc(Oc2cc(Br)c(Br)c(Br)c2Br)c(Br)c(Br)c1Br` [Octabromodiphenyl ether]: the half-maximal activity concentration (AC50) came to 10.5 µM. On to `COc1cc2c(cc1N)oc1ccccc12` [2-Methoxy-3-aminodibenzofuran], for which the half-maximal activity concentration (AC50) is 84.6 µM.

As to `O=C1OC2(c3ccc(O)cc3Oc3cc(O)ccc32)c2ccccc21` [Fluorescein], the AC50 was above 50 µM.

`CCN(C(=O)N(CC)c1ccccc1)c1ccccc1` [N,N'-Diethylcarbanilide]: the AC50 was 45.9 µM.

For `COCC(C)N(C(=O)CCl)c1c(C)csc1C` (stereo not shown) [Dimethenamid], the AC50 was above 50 µM. For `CCCCCCCCCCCC(=O)OCC(O)CO` (stereo not shown) [1-Monolaurin], the AC50 was 47.2 µM.
